# From PubChem BioAssay (NCATS)
# Inconclusive results are not listed. Entries that show only a call come without a potency. The source made the active and inactive calls. Calls come from the whole dose curve; as a rule, active = well fitted curve in the direction sought with a large enough effect; inconclusive = small, poorly fitted or top-dose-only effect, or another doubt; inactive = no such curve, though single readings can be large; an effect the other way counts as inactive or inconclusive.
# Columns and labels:
# [1] = qHTS of pediatric cancer cell lines to identify multiple opportunities for drug repurposing: Primary screen for Rh18 cells (AID 1347102); note: nearly all actives have a fitted effect of over 65% in size
# In short: (§1)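 Cells (500-1,000/well) in growth media were settled 5 h at 37 degrees C, then given compounds for 48 h. Viability was read as CellTiter-Glo luminescence. Primary runs used MIPE at 11 points (0.78 nM-46 µM) and NPC at 8 points (0.59 nM-46 µM); follow-ups used 11 points.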
# [2] = qHTS of pediatric cancer cell lines to identify multiple opportunities for drug repurposing: Primary screen for RD cells (AID 1347104); note: nearly all actives have a fitted effect of over 55% in size; note: potency is the fitted concentration of half-maximal effect
# In short: (§2)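 Viability was measured as metabolically active cells after 48 hours of treatment, read by CellTiter-Glo luminescence. Compounds were tested at multiple final concentrations, giving concentration-response curves.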
# [3] = qHTS of pediatric cancer cell lines to identify multiple opportunities for drug repurposing: Primary screen for MG 63 (6-TG R) cells (AID 1347105); note: nearly all actives have a fitted effect of over 50% in size; note: potency is the fitted concentration of half-maximal effect
# In short: as §2
# [4] = qHTS of pediatric cancer cell lines to identify multiple opportunities for drug repurposing: Primary screen for control Hh wild type fibroblast cells (AID 1347106); note: nearly all actives have a fitted effect of over 55% in size; note: potency is the fitted concentration of half-maximal effect
# In short: as §1
# [5] = qHTS of pediatric cancer cell lines to identify multiple opportunities for drug repurposing: Primary screen for Rh30 cells (AID 1347107); note: series mostly up to about 46 µM; nearly all actives have a fitted effect of over 75% in size
# In short: as §1
# [6] = qHTS of pediatric cancer cell lines to identify multiple opportunities for drug repurposing: Primary screen for Rh41 cells (AID 1347108);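 note: series mostly up to about 46 µM; luminescence drop marks cytotoxic hits; nearly all actives have a fitted effect of over 70% in size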
# In short: as §2
# [7] = qHTS of pediatric cancer cell lines to identify multiple opportunities for drug repurposing: Confirmatory screen for NB1643 cells (AID 1347109); note: nearly all actives have a fitted effect of over 45% in size; note: potency is the fitted concentration of half-maximal effect
# In short: as §1
# [8] = qHTS of pediatric cancer cell lines to identify multiple opportunities for drug repurposing: Confirmatory screen for A673 cells (AID 1347110);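 note: cells exposed to compound for 48 h before the viability read; nearly all actives have a fitted effect of over 65% in size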; note: potency is the fitted concentration of half-maximal effect
# In short: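 qHTS titration format: primary MIPE 0.78 nM-46 µM (11 pts), NPC 0.59 nM-46 µM; confirmation 11 pts. 48 h, CTG luminescence.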
# [9] = qHTS of pediatric cancer cell lines to identify multiple opportunities for drug repurposing: Primary screen for OHS-50 cells (AID 1347103); note: nearly all actives have a fitted effect of over 40% in size; note: potency is the fitted concentration of half-maximal effect
# In short: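 Cells (500-1,000/well) rested 5 h, then received compounds for 48 h; metabolically active cells were measured by CellTiter-Glo luminescence. Final concentrations spanned up to 46 µM (MIPE, 11-point) or 0.59 nM-46 µM (NPC, 8-point) in primary screens, 11-point in follow-ups.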
# [10] = qHTS of pediatric cancer cell lines to identify multiple opportunities for drug repurposing: Confirmatory screen for SK-N-MC cells (AID 1347111);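 note: potency is the fitted concentration of half-maximal effect; cells exposed to compound for 48 h before the readout; nearly all actives have a fitted effect of over 70% in size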
# In short: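 Metabolically active cells were quantified by ATP-dependent luminescence (CellTiter-Glo, 15 min at room temperature) following 48 h treatment. Cells had been plated at 500-1,000 per well and settled for 5 h beforehand.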
structure (smiles),measurement,setting,value
NCc1ccccc1Sc1ccccc1CO,Potency,[1],inactive
same,Potency,[2],inactive
same,Potency,[3],inactive
same,Potency,[4],inactive
same,Potency,[5],inactive
same,Potency,[6],inactive
CC(C)Nc1cccnc1N1CCN(C(=O)c2cc3cc(NS(C)(=O)=O)ccc3[nH]2)CC1,Potency,[1],inactive
same,Potency,[2],inactive
same,Potency,[3],inactive
same,Potency,[4],inactive
same,Potency,[5],inactive
same,Potency,[6],inactive
O=C(c1ccc(F)cc1)C1CCN(CCn2c(=S)[nH]c3ccccc3c2=O)CC1,Potency,[1],inactive
same,Potency,[3],inactive
same,Potency,[4],inactive
same,Potency,[5],inactive
same,Potency,[6],inactive
O=C(NC1CCN(CCc2c[nH]c3ccccc23)CC1)c1ccccc1,Potency,[1],inactive
same,Potency,[2],inactive
same,Potency,[4],inactive
same,Potency,[5],inactive
same,Potency,[6],inactive
O=C1[C@H](CC[C@H](O)c2ccc(F)cc2)[C@@H](c2ccc(O)cc2)N1c1ccc(F)cc1,Potency,[1],inactive
same,Potency,[2],inactive
same,Potency,[4],inactive
same,Potency,[5],inactive
CCCN(CCc1cccs1)[C@H]1CCc2c(O)cccc2C1,Potency,[1],inactive
same,Potency,[2],inactive
same,Potency,[3],inactive
same,Potency,[4],inactive
same,Potency,[5],inactive
same,Potency,[6],inactive
O=[N+]([O-])c1cccc(S(=O)(=O)NCCNS(=O)(=O)c2cccc([N+](=O)[O-])c2)c1,Potency,[1],inactive
same,Potency,[2],inactive
same,Potency,[3],inactive
same,Potency,[4],inactive
same,Potency,[5],inactive
same,Potency,[6],inactive
Cc1ccc(O)c([C@H](CCN(C(C)C)C(C)C)c2ccccc2)c1,Potency,[1],inactive
same,Potency,[3],inactive
same,Potency,[4],inactive
same,Potency,[5],inactive
same,Potency,[6],inactive
N#C/C(=C1\SCC(c2ccccc2Cl)S1)n1ccnc1 (stereo not given),Potency,[1],inactive
same,Potency,[2],inactive
same,Potency,[3],inactive
same,Potency,[4],inactive
same,Potency,[5],inactive
same,Potency,[6],inactive
C=C[C@@]1(C)CC(=O)[C@]2(O)[C@@]3(C)[C@@H](O)CCC(C)(C)[C@@H]3[C@H](O)[C@H](OC(C)=O)[C@@]2(C)O1,Potency,[1],inactive
same,Potency,[2],inactive
same,Potency,[3],inactive
same,Potency,[4],inactive
same,Potency,[5],inactive
same,Potency,[6],inactive
same,Potency,[7],inactive
same,Potency,[8],inactive
CN(Cc1ccc(C(C)(C)C)cc1)Cc1cccc2ccccc12,Potency,[1],inactive
same,Potency,[2],inactive
same,Potency,[4],inactive
same,Potency,[5],inactive
same,Potency,[6],inactive
CCc1oc2ccccc2c1C(=O)c1cc(I)c(O)c(I)c1,Potency,[1],inactive
same,Potency,[3],inactive
same,Potency,[4],inactive
same,Potency,[5],inactive
NS(=O)(=O)c1cc2c(cc1Cl)NC(CC1CCCC1)NS2(=O)=O (stereo not given),Potency,[1],inactive
same,Potency,[2],inactive
same,Potency,[3],inactive
same,Potency,[4],inactive
same,Potency,[5],inactive
same,Potency,[6],inactive
CN(CCCN1c2ccccc2CCc2ccccc21)CC(=O)c1ccc(Cl)cc1,Potency,[1],inactive
same,Potency,[2],inactive
same,Potency,[3],inactive
same,Potency,[4],inactive
same,Potency,[5],inactive
same,Potency,[6],inactive
OCCOCCN1CCN(C2=Nc3ccccc3Sc3ccccc32)CC1,Potency,[1],inactive
same,Potency,[2],inactive
same,Potency,[3],inactive
same,Potency,[4],inactive
same,Potency,[5],inactive
same,Potency,[6],inactive
C=C[C@H]1CN2CC[C@H]1C[C@H]2[C@H](O)c1ccnc2ccc(OC)cc12,Potency,[1],inactive
same,Potency,[2],inactive
same,Potency,[3],inactive
same,Potency,[4],inactive
same,Potency,[5],inactive
same,Potency,[6],inactive
C[N+]1(CC2COC(c3ccccc3)(C3CCCCC3)O2)CCCCC1 (stereo not given),Potency,[1],inactive
same,Potency,[2],inactive
same,Potency,[3],inactive
same,Potency,[4],inactive
same,Potency,[5],inactive
same,Potency,[6],inactive
O[C@@H](c1cc(C(F)(F)F)nc2c(C(F)(F)F)cccc12)[C@H]1CCCCN1,Potency,[9],21.9 µM (active)
same,Potency,[3],26.6 µM (active)
same,Potency,[4],inactive
COc1ccc(C(Cl)=C(c2ccc(OC)cc2)c2ccc(OC)cc2)cc1,Potency,[1],inactive
same,Potency,[3],inactive
same,Potency,[4],inactive
same,Potency,[5],inactive
same,Potency,[6],inactive
CNCCCCOc1ccccc1Cc1ccccc1,Potency,[9],17.4 µM (active)
same,Potency,[2],23.7 µM (active)
same,Potency,[4],inactive
same,Potency,[5],inactive
CCOC(=O)[C@@](C)(N)Cc1ccc(O)c(O)c1,Potency,[1],inactive
same,Potency,[4],inactive
CC(C)(Cc1c[nH]c2ccccc12)NCC(O)COc1ccccc1C#N (stereo not given),Potency,[1],inactive
same,Potency,[3],inactive
same,Potency,[4],inactive
same,Potency,[5],inactive
same,Potency,[6],inactive
CC[C@]12CCCN3CCc4c(n(c5ccccc45)C(=O)C1)[C@@H]32,Potency,[9],27.6 µM (active)
same,Potency,[4],inactive
CCOC(=O)c1ccc(N)cc1,Potency,[1],inactive
same,Potency,[3],inactive
same,Potency,[4],inactive
same,Potency,[5],inactive
same,Potency,[6],inactive
C#C[C@]1(O)CC[C@H]2[C@@H]3CCC4=Cc5oncc5C[C@]4(C)[C@H]3CC[C@@]21C,Potency,[9],24.6 µM (active)
same,Potency,[4],inactive
same,Potency,[5],inactive
same,Potency,[6],inactive
O=C(N/N=C/c1ccc([N+](=O)[O-])o1)c1ccc(O)cc1,Potency,[3],inactive
same,Potency,[4],inactive
same,Potency,[5],inactive
Oc1ccc(Cl)cc1Cc1cc(Cl)ccc1O,Potency,[9],9.78 µM (active)
same,Potency,[2],21.1 µM (active)
same,Potency,[4],inactive
CCCCCCCCNC(C)C(O)c1ccc(SC(C)C)cc1 (stereo not given),Potency,[9],21.9 µM (active)
same,Potency,[3],26.6 µM (active)
same,Potency,[4],inactive
Cc1ccc2c(Br)cc(Br)c(O)c2n1,Potency,[9],11 µM (active)
same,Potency,[2],10.6 µM (active)
same,Potency,[3],13.3 µM (active)
same,Potency,[4],inactive
N/C(=N\N=C\c1ccc(Cl)cc1)N/N=C/c1ccc(Cl)cc1,Potency,[1],inactive
same,Potency,[4],inactive
same,Potency,[5],inactive
same,Potency,[6],inactive
O=C(Oc1cccc2cccnc12)c1ccccc1,Potency,[4],inactive
c1ccc(-c2nc[nH]c2-c2ccccc2)cc1,Potency,[2],inactive
same,Potency,[4],inactive
same,Potency,[5],inactive
same,Potency,[6],inactive
CO[C@H]1C=CO[C@@]2(C)Oc3c(C)c(O)c4c(O)c(c(/C=N/N5CCN(C)CC5)c(O)c4c3C2=O)NC(=O)/C(C)=C\C=C[C@H](C)[C@H](O)[C@@H](C)[C@@H](O)[C@@H](C)[C@H](OC(C)=O)[C@@H]1C,Potency,[9],inactive
same,Potency,[3],inactive
same,Potency,[5],inactive
same,Potency,[6],inactive
CN1CCN(CCC(=O)N2c3ccccc3Sc3ccc(C(F)(F)F)cc32)CC1,Potency,[9],17.4 µM (active)
same,Potency,[5],inactive
O=C(CCCN1CC=C(n2c(=O)[nH]c3ccccc32)CC1)c1ccc(F)cc1,Potency,[1],inactive
same,Potency,[3],inactive
same,Potency,[7],inactive
same,Potency,[8],inactive
Oc1c(Cl)cc(Cl)c(Cl)c1Cc1c(O)c(Cl)cc(Cl)c1Cl,Potency,[9],6.17 µM (active)
same,Potency,[2],11.9 µM (active)
same,Potency,[3],6.68 µM (active)
same,Potency,[4],inactive
same,Potency,[5],inactive
CCc1cc(Cl)c(OC)c(C(=O)NC[C@@H]2CCCN2CC)c1O,Potency,[1],inactive
same,Potency,[3],inactive
same,Potency,[4],inactive
same,Potency,[5],inactive
same,Potency,[6],inactive
CC(=O)O[C@]1(C(C)=O)CC[C@H]2[C@@H]3C=C(Cl)C4=CC(=O)CC[C@]4(C)[C@H]3CC[C@@]21C,Potency,[1],inactive
same,Potency,[4],inactive
same,Potency,[5],inactive
CC(=O)OC[C@H]1O[C@@H](n2ncc(=O)[nH]c2=O)[C@H](OC(C)=O)[C@@H]1OC(C)=O,Potency,[1],inactive
same,Potency,[4],inactive
same,Potency,[5],inactive
C[C@H]1[C@H]2CC[C@H]3[C@@H]4CC=C5C[C@@H](N(C)C)CC[C@]5(C)[C@H]4CC[C@]23CN1C,Potency,[1],inactive
same,Potency,[3],inactive
same,Potency,[4],inactive
same,Potency,[5],inactive
same,Potency,[6],inactive
O=C(Nc1ccccc1)OCC(CN1CCCCC1)OC(=O)Nc1ccccc1 (stereo not given),Potency,[2],29.9 µM (active)
same,Potency,[4],inactive
same,Potency,[5],inactive
CN1CCc2cccc3c2[C@H]1Cc1ccc(O)c(O)c1-3,Potency,[3],inactive
same,Potency,[4],inactive
C[C@H]1O[C@@H](O[C@H]2CC[C@@]3(C)[C@H](CC[C@@H]4[C@@H]3C[C@@H](O)[C@]3(C)[C@@H](C5=CC(=O)OC5)CC[C@]43O)C2)C[C@H](O)[C@@H]1O[C@H]1C[C@H](O)[C@H](O[C@H]2C[C@H](O)[C@H](O[C@@H]3O[C@H](CO)[C@@H](O)[C@H](O)[C@H]3O)[C@@H](C)O2)[C@@H](C)O1,Potency,[9],0.219 µM (active)
same,Potency,[2],0.15 µM (active)
same,Potency,[3],0.0841 µM (active)
same,Potency,[4],0.075 µM (active)
same,Potency,[5],inactive
same,Potency,[7],0.414 µM (active)
same,Potency,[8],737 nM (active)
same,Potency,[10],0.414 µM (active)
CN1CCC[C@@H]1CCO[C@](C)(c1ccccc1)c1ccc(Cl)cc1,Potency,[9],15.5 µM (active)
same,Potency,[2],26.6 µM (active)
same,Potency,[4],inactive
same,Potency,[5],inactive
O=C(CCN1CCN2CCCC2C1)N1c2ccccc2Sc2ccc(Cl)cc21 (stereo not given),Potency,[2],inactive
same,Potency,[4],inactive
same,Potency,[5],inactive
same,Potency,[6],inactive
CN1CCN(C2=Nc3cc(F)ccc3Cc3ccccc32)CC1,Potency,[4],inactive
same,Potency,[5],inactive
same,Potency,[6],inactive
O=C(Nc1ncc([N+](=O)[O-])s1)c1cccs1,Potency,[9],30.9 µM (active)
same,Potency,[4],inactive
CCCCCCCCCCC[C@@H](C[C@@H]1OC(=O)[C@H]1CCCCCC)OC(=O)[C@H](CC(C)C)NC=O,Potency,[1],inactive
same,Potency,[4],inactive
same,Potency,[5],inactive
same,Potency,[6],inactive
same,Potency,[7],inactive
same,Potency,[8],inactive
CCN(CC)CCNc1ccc(CO)c2sc3ccccc3c(=O)c12,Potency,[9],24.6 µM (active)
same,Potency,[2],23.7 µM (active)
same,Potency,[3],inactive
same,Potency,[4],18.8 µM (active)
same,Potency,[5],inactive
NC(=O)n1c(O)c(C(=O)c2cccs2)c2cc(Cl)ccc21,Potency,[1],inactive
same,Potency,[3],inactive
same,Potency,[4],inactive
same,Potency,[5],inactive
same,Potency,[6],inactive
CCN(CC)CCOc1ccccc1C(=O)CCc1ccccc1,Potency,[1],inactive
same,Potency,[3],inactive
same,Potency,[4],inactive
same,Potency,[5],inactive
same,Potency,[6],inactive
CCN(CC)CCOc1ccc2c(c1)C(=O)c1cc(OCCN(CC)CC)ccc1-2,Potency,[3],inactive
same,Potency,[4],inactive
same,Potency,[5],inactive
same,Potency,[7],18.5 µM (active)
same,Potency,[10],7.37 µM (active)
CCc1oc2ccccc2c1C(=O)c1cc(Br)c(O)c(Br)c1,Potency,[1],inactive
same,Potency,[4],inactive
same,Potency,[5],inactive
same,Potency,[6],inactive
